Assay results as given in PubChem BioAssay AID1053173 (Broad Institute, 2014).
About 390 (26%) of roughly 1,500 compounds were called active. No rule for the calls is given here. A selection follows. Entries with a potency or affinity are not part of this list.

Each compound was assayed against Histone-lysine N-methyltransferase NSD2 (Homo sapiens) (UniProt O96028) (assay: NSD2 methyltransferase inhibitors, dose response, biochemical, AlphaScreen, cherry-picked samples (AID 1053173)). Settings: NSD2 H4 peptide methylation, 120 min; series mostly up to 10 µM.
Sequence of Histone-lysine N-methyltransferase NSD2 (Homo sapiens) (O96028 whole entry, looked up): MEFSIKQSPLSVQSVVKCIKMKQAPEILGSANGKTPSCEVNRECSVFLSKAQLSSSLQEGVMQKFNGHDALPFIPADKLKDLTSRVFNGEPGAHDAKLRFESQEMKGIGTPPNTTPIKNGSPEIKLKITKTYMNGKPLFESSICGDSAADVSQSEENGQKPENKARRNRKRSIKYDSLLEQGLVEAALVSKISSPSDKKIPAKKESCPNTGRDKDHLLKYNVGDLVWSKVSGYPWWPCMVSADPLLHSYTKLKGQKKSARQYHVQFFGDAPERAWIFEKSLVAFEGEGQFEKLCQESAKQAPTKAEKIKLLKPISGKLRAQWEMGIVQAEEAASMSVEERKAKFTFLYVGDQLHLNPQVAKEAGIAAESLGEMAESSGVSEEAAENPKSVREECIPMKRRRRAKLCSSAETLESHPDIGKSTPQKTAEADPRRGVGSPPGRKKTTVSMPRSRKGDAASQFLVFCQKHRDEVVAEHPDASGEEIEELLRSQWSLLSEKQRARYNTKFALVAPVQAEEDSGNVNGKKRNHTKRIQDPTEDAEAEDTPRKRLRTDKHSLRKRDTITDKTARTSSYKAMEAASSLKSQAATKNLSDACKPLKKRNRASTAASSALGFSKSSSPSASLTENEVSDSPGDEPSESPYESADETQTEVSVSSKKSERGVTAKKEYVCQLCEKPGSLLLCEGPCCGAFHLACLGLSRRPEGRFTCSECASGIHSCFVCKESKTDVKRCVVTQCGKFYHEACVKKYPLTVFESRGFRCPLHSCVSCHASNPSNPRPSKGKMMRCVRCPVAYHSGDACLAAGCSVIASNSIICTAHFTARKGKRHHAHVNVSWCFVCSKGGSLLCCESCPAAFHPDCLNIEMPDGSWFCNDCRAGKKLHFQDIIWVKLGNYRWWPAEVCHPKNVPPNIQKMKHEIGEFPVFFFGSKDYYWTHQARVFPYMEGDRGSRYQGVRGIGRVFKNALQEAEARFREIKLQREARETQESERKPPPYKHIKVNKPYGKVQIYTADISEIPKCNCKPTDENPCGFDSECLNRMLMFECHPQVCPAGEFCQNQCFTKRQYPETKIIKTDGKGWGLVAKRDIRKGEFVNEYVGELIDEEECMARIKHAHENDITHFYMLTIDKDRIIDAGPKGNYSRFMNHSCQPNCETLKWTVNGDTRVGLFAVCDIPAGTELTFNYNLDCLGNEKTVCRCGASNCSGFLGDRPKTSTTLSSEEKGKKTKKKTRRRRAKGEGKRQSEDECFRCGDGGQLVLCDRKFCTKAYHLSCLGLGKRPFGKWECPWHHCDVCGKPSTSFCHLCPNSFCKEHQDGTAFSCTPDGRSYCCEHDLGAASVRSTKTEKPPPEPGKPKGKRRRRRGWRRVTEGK

outcome, inactive:
O=C(CSc1nc(-c2ccccc2)c(-c2ccccc2)o1)N1CCCCC1, CCOC(=O)c1ccc(N=c2scc(C)n2CC)cc1, CC1(C)CC(N=C2C=CC3=NC45CCCCC4CC4=C(CCCC4)N5C3=C2)CC(C)(C)N1 (stereo unspecified), COc1ccc(N=c2scc(C)n2CCCN2CCCC2=O)cc1, CCOC(=O)Nc1ccc(=O)n(Cc2c(Cl)cccc2Cl)c1, CN(C(=S)NC(=O)C1(C)CC1(Cl)Cl)c1ccccc1 (stereo unspecified), O=C(NNC(=O)c1ccc(Cl)nc1)c1ccc(Br)cc1, Oc1ccc(/C=N/N2CCOCC2)c(O)c1O, Nc1cc(=O)[nH]c(SCC(=O)Nc2ccc(Cl)c(Cl)c2)n1, Cc1ccc(NC(=S)N2CCC(NC(=O)c3ccc(F)cc3)CC2)cc1, COCC(C)n1c(SCC(=O)NC2CCCCC2C)nc2ccccc2c1=O (stereo unspecified), Cc1cccc(-n2c(Cn3nc(C)c([N+](=O)[O-])c3C)n[nH]c2=S)c1, Cc1csc(SCC(=O)Nc2ccc3c(c2)OCCO3)n1, COC(=O)c1ccccc1-c1ccc(C(c2c(C)[nH][nH]c2=O)c2c(C)[nH][nH]c2=O)o1, Cc1[nH][nH]c(=O)c1C(c1ccc(-c2ccc(C(=O)O)cc2)o1)c1c(C)[nH][nH]c1=O, Cc1cccc(C(=O)NCc2nnc(SCC(=O)Nc3nnc(C)s3)n2C)c1, O=c1c2cnn(-c3ccccc3)c2nc(-c2ccco2)n1-c1ccccc1, Cc1ccc(S(=O)(=O)NC(C(=O)N2CCN(S(=O)(=O)c3cccc(F)c3)CC2)C(C)C)cc1 (stereo unspecified), Cc1ccccc1NCC(=O)Nc1cc(S(=O)(=O)N2CCCCC2)ccc1C, COc1ccccc1OCC(=O)Nc1ccc(S(=O)(=O)N2CCCC2)cc1, Cc1ccc(S(=O)(=O)N(C)CC(=O)NCCCn2ccnc2)cc1, CN(c1ccccc1)c1ncnc2c1ncn2C, COc1ccc2c(c1)Cc1sc(NC(C)=O)nc1-2, Cc1nn(-c2ccccn2)c2c1C(=O)C(Br)CC2 (stereo unspecified), CC(=O)c1ccc(N(CC(=O)NCCc2ccccc2)C(=O)c2csnn2)cc1, O=C(OCc1ccc([N+](=O)[O-])cc1)c1cc(=O)c2ccccc2o1, COc1ccccc1N(CC(=O)NCC1CCCO1)C(=O)CNS(=O)(=O)c1ccc(C)cc1 (stereo unspecified), O=C1c2ccccc2C(=O)N1CCC(c1ccc(F)cc1)c1ccco1 (stereo unspecified), COc1ccc(Cc2nnc(NC(=O)C3CC(=O)N(c4ccc(OC)cc4)C3)s2)cc1 (stereo unspecified), O=C(CN(C(=O)c1csnn1)c1ccc(F)c(Cl)c1)NC1CCCCC1, Cc1nc(N)sc1-c1nnc(SCC(=O)Nc2ccccc2C(F)(F)F)n1C, CC(C)(C)NC(=O)COC(=O)c1ccc2c(c1)C(=O)N(Cc1ccco1)C2=O, CC1=NN(c2ccccc2)C(=O)/C1=C/N(C)C, Cn1c(=O)[nH]c(=O)c2c1nc(N/N=C/c1ccncc1)n2Cc1ccc(F)cc1, Cc1ccc(-c2csc3nc(CN(C)Cc4ccccc4)[nH]c(=O)c23)cc1, CCC(CC)c1nnc(NC(=O)CCS(=O)(=O)Cc2ccccc2)s1, CCCCn1cnc2c(=S)nc(N)[nH]c21, CCn1cc(/C=N\NC(=O)C2(C)CC2(Cl)Cl)c(C)n1 (stereo unspecified), NNC(=O)c1nc(-c2ccccc2)cc(-c2ccccc2)n1, CC12CCC(C)(c3nc4ccccc4nc31)C2(C)C, Cc1cc(C)n(CCC(=O)N2CCN(S(=O)(=O)c3ccccc3)CC2)n1, Cc1cccc2c(N=NC(=O)c3ccc(NS(=O)(=O)c4cccs4)cc3)c(O)[nH]c12, Cc1cc(S(=O)(=O)NCc2cccnc2)ccc1F, O=C(COc1ncnc2c(Cl)cc(Cl)cc12)N1CCCCC1, Cn1ncc2c(Nc3cccc4ccccc34)ncnc21, O=C(NCCN1CCOCC1)NC1(C(F)(F)F)Oc2ccccc2O1, CCCCc1ccc(NC(=O)CSc2nc(=O)n(CCN(CC)CC)c3c2CCCC3)cc1, Cc1cc(SCC(=O)Nc2cccnc2Cl)nc2ccccc12, COc1ccc(C(=O)Nn2c(SCC(=O)c3ccc(Cl)cc3)nc3ccccc3c2=O)cc1, Cc1ccc(-c2cc(C(=O)N/N=C/c3ccccc3)n[nH]2)o1, Cc1cc(=O)[nH]c(N/N=C/c2c(C)nn(-c3ccccc3Cl)c2Cl)n1, Cc1ccc(O)c(NC(=O)c2cc3nc4c(c(C(F)(F)F)n3n2)CCc2ccccc2-4)c1, O=C(Nc1cc(F)ccc1F)N1CCN(c2ccnc3cc(Cl)ccc23)CC1, COc1ccc(C(=O)C(OC(=O)c2ccc(C)c(NC(C)=O)c2)c2ccccc2)cc1 (stereo unspecified), COCCN(C(=O)CNC(=O)c1ccco1)C(C(=O)NC1CCCC1)c1ccc(OC)cc1 (stereo unspecified), CC1(C)NC(=O)N(CCCOc2ccccc2Br)C1=O, CCOc1cc(NC2CS(=O)(=O)CC2O)c(OCC)cc1NC(=O)c1ccccc1 (stereo unspecified), Cc1ccc(N2C(=O)N(CC(=O)Nc3cccc([N+](=O)[O-])c3C)C(=O)C2C)cc1 (stereo unspecified), Cc1ccc(NC(=O)CCn2c(=O)oc3ccccc32)cc1, CNS(=O)(=O)c1cc(NC(=O)CCCNC(=O)c2ccc(Cl)cc2)ccc1C, Cc1ccc(NC(=O)CCC(=O)OCC(F)(F)C(F)F)cc1, O=C(NNC(=O)c1ccc(NC(=O)C2CC2)cc1)c1ccc(F)cc1, O=C(CC(=O)Nc1ccc(Cl)cc1)N/N=C\c1cccc(F)c1, CC1CCN(CCC(=O)Nc2ccccc2)CC1, CC1CCCCC12NC(=O)N(CC(=O)NC(=O)NCc1ccco1)C2=O (stereo unspecified), COc1cccc(CNC(=S)Nc2ccc(Cl)cc2C)c1, O=[N+]([O-])c1ccccc1-c1ccc(C(=S)N2CCCC2)o1, Cn1cc(-c2ccccc2C(N)=O)c(=O)c2ccccc21, CC1CCCC(NC(=O)COC(=O)c2c[nH]c(=O)[nH]c2=O)C1C (stereo unspecified), O=C(OCc1cnc(Cl)s1)c1cccs1, Cc1ccc(N2CS(=O)(=O)/C(=C/N(C)C)C2=O)cc1, Cn1c(CSCc2ccccc2)nnc1SCC(=O)Nc1nccs1, O=C(CC1C(=O)N(c2ccccc2)C(=S)N1c1ccccc1)c1ccc(Br)cc1 (stereo unspecified), CCn1c(O)c(/C=N/n2cnnc2)sc1=S, CCOc1ccc(-c2nnc(SCc3nc4ccccc4[nH]3)n2N)cc1, CCOC(=O)C(Oc1ccc2c(-c3ccc(OC)cc3)cc(=O)oc2c1C)c1ccccc1 (stereo unspecified), CCOC(=O)c1c(C#N)c(SCC(=O)Nc2ccc(OC)cc2)nc2c1CN(CC)CC2, COc1ccc(OCCSc2nnc(CCNC(=O)c3ccc(Cl)c(Cl)c3)n2C)cc1, COc1cccc(CN2C(=O)C(C)N(C(=O)c3c(F)cccc3F)c3ccccc32)c1 (stereo unspecified), CN1CCN(c2ccc(S(=O)(=O)N3CCOCC3)cc2NC(=O)COc2ccc(F)cc2Cl)CC1, COc1ccc(C2C(C(=O)/C=C/c3ccco3)=C(O)C(=O)N2CCN2CCOCC2)cc1OC (stereo unspecified), COc1ccc(CCNC(=O)Nc2ccc3c(c2)c(=O)n(C)n3CC=C(C)C)cc1OC, CCc1nnc(NC(=O)c2ccc3ccccc3n2)s1, CCc1nnc(NC(=O)c2ccc(COc3ccccc3)o2)s1, CCC1(c2ccc(F)cc2)NC(=O)N(CC(=O)N(CCC#N)c2ccccc2)C1=O (stereo unspecified), Cc1ccc(S(=O)(=O)N(C)C)cc1NC(=O)/C=C/c1cccs1, CC1(C)Cc2sc3c(=O)[nH]c(=S)[nH]c3c2CO1, CCOc1ccc(N2CC(C(=O)NCCc3c[nH]c4ccc(OC)cc34)CC2=O)cc1 (stereo unspecified), Cc1ccc(NC(=O)Cn2nnc(C(=O)NCc3ccccc3)c2N)cc1C, Cc1cc(C(=O)COC(=O)c2ccc([N+](=O)[O-])o2)c(C)n1CC1CCCO1 (stereo unspecified), COc1ccc(C(c2c(C)[nH]n(-c3ccccc3)c2=O)c2c(C)[nH]n(-c3ccccc3)c2=O)cc1OC, COCCN(C(=O)CCC(=O)Nc1ccccn1)C(C(=O)NC(C)C)c1ccc(C)cc1 (stereo unspecified), C/C(CC(=O)Nc1ccccn1)=N\NC(=O)C(=O)Nc1cccc(Cl)c1C, Cc1ccc(C(C[N+](=O)[O-])c2c(C)[nH]n(-c3ccccc3)c2=O)cc1 (stereo unspecified), Cc1[nH]n(-c2ccccc2)c(=O)c1C(C[N+](=O)[O-])c1ccc(F)cc1 (stereo unspecified), CCN(CC)C(=O)COC(=O)C1=NN(c2cc(C)ccc2C)C(=O)CC1, COC(=O)CCCC(=O)NC1CC(C)(C)Cc2c1cnn2-c1ccc(C)cc1 (stereo unspecified), C=CCn1c(SCc2ccc(C#N)cc2)nnc1-c1ccc(C)cc1, C=CCn1c(SCC(=O)N2CCN(c3ccccc3)CC2)nnc1-c1ccco1, Cc1cccc(-c2nnc(SCC(=O)c3ccc(O)cc3O)n2C)c1, CN(C)c1cccc2c1c(NC(=O)Nc1ccccc1)nn2C, O=C(c1ccc2c(c1)OCO2)C1CCCN(Cc2ccc3cccc(F)c3n2)C1 (stereo unspecified), CCNc1ccccc(C(=O)/C=C/c2ccc3c(c2)OCO3)c1=O, CC(Cc1c[nH]c2ccccc12)C(=O)NCc1ccco1 (stereo unspecified), CCOC(=O)N1CCN(C2=Nc3cccc4cccc2c34)CC1, CSc1ncccc1C(=O)Nc1nc2c(C)cccc2s1
